Bioassay records as filed in PubChem.
Compounds with a hit are over-represented: about 1.3% of the library has one in this group of screens.
RXFP1 antagonist = blocks the human relaxin receptor RXFP1. activity change, negative = inhibition, % at 57.5 µM. HEK293-RXFP1, relaxin-stimulated cAMP HTRF, 30 min; hits give low values. 350,000 compounds, 0.59% hits;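 active = activity change of -60% or lower, but not beyond a set lower limit; inconclusive = change between -60% and -40%, or beyond the set limit; inactive = change above -40%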; also: % is scaled to controls: 0 for no effect and ±100 for the full control effect
TSHR antagonist = blocks TSH signaling through the human TSH receptor; AID 504810; TSHR-expressing cells, TSH-stimulated cAMP HTRF, 2 h; hits give low values; 330,000 compounds, 0.2% hits; activity change, negative = inhibition, % at 11.5 µM;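 active = activity change below a set negative limit, meaning inhibition stronger than a set level, cut at about -70% in these data; inconclusive = activity change between two set negative limits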; also: % is scaled to controls: 0 for no effect and ±100 for the full control effect
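Inhibition of cAMP made by TSHR-expressing cells under TSH stimulation (4nM final, EC80; 2 h, 37 deg C) is quantified with a one-step lysis HTRF kit, anti-cAMP cryptate versus cAMP-d2.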
gsp ag = activates gsp, the McCune-Albright syndrome mutation; gsp mutant cells, cAMP HTRF, 30 min; Potency, µM (doses to about 76.9 µM), for the others: top-dose activation (cAMP increase), actives largely listed as activators; 340,000 compounds, 0.13% hits; AID 624287; active = well fitted activation curve with a large enough effect; inconclusive = small, poorly fitted or top-dose-only effect, or another doubt; inactive = no such curve, though single readings can be large or run the other way; cell line not stated here;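 also: phosphodiesterase inhibitor Ro 20-1724 added with compounds to block cAMP breakdown; potency is read from the fitted curve at half-maximal effect; nearly all actives have a fitted effect of over 60% in size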
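Cells in DMEM/10% FBS with G418 were pretreated with compounds in DMSO plus […] (300 uM stock) for 30 min at 37C. cAMP was measured by HTRF (cAMP-d2 plus anti-cAMP antibody-K) after 30 min at room temperature.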
Akt phos inh = inhibitors of Akt phosphorylation | Neuro2A IGF-stimulated pAkt S473 HTRF, 20 min; hits give low values | activity change, % for hits at 50 µM | 360,000 compounds, 0.32% hits | AID 651550; in the data active = activity change below about -80%; inconclusive = mostly about -51% to -80%; also: % is scaled to controls: 0 for no effect and ±100 for the full control effect
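Neuro2A cells (4,500/well, DMEM with 0.5% FBS) were treated with compound at a single 50 µM final concentration, stimulated with 6 nM IGF for 20 min at 37 °C, and lysed. Phospho-Akt Ser473 was read by HTRF as 665/615 ratio ×10^4.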
gsp antagonist = antagonizes gsp, the McCune-Albright syndrome mutation | gsp-mutant cells, cAMP HTRF, 30 min | Potency, µM (highest dose often 76.9 µM), for inactives: at the highest dose activity change, negative = inhibition, actives largely listed as inhibitors | 340,000 compounds, 0.4% hits; calls by dose curve; cell line not stated here;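 also: intracellular cAMP measured with PDE inhibitor Ro 20-1724 present during compound exposure; potency is read from the fitted curve at half-maximal effect; % is scaled to controls: 0 for no effect and ±100 for the full control effect; nearly all actives have a fitted effect of over 65% in size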
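G418-selected cells were plated in DMEM/10% FBS for 16-24 h at 37C, then treated with compounds plus the PDE inhibitor […] (300 uM solution added) for 30 min at 37C. Intracellular cAMP was measured by HTRF after 30 min lysis at room temperature.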
RXFP1 agonist = RXFP1 (human) receptor agonism; Q9HBX9; HEK293T-RXFP1 cAMP TR-FRET, 30 min; response scale: percent of porcine relaxin response, buffer zero; Potency, µM (titrated, usually from 57.5 µM), inactives show top-dose activation, hits mostly activators; 370,000 compounds, 0.3% hits; AID 2676; active = well fitted activation curve with a large enough effect; inconclusive = small, poorly fitted or top-dose-only effect; also: potency is read from the fitted curve at half-maximal effect; % is scaled to controls: 0 for no effect and ±100 for the full control effect; nearly all actives have a fitted effect of over 60% in size
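Agonist response is measured as cAMP accumulation in an RXFP1-transfected HEK293T line under PDE4 inhibition. Values are scaled between buffer-only and 29 nM porcine relaxin, and EC50s come from standard Hill equation fits.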
* hit, by the source's call; i = inactive; ? = inconclusive; · = no result shown; [ ] = remark or other dose.

SMILES | RXFP1 antagonist | TSHR antagonist | gsp ag | Akt phos inh | gsp antagonist | RXFP1 agonist
CCN(CC)C(=O)C1CCN(S(=O)(=O)c2ccc3c(c2)CCCN3C(C)=O)CC1 | -12 | · | · | · | · | 1%
NS(=O)(=O)c1ccc(CCNC(=O)c2ccc(OCC3CCCO3)cc2)cc1 (stereo unspecified) | -15 | -2 | -3%[15.4 µM] | i | -15% | -1%
CCOC(=O)C(=O)N(C)c1c(CC)nc2c(OCCC3CCCCC3)cccn12 | · | · | · | i | · | ·
Cc1ccc(C)c(C(=O)NCCN(C)C)c1 | 7 | 4 | -34% | -110%* | 21% | 1%
CN1CCN(N)CC1 | 11 | · | · | · | · | ·
CN(CC(=O)Nc1ccc(Cl)c(Cl)c1)CC(=O)N1CCCCCC1 | -1 | · | -49% | i | · | ·
CC(C)C(=O)Nc1cccc(C2CN3CCSC3=N2)c1 (stereo unspecified) | 10 | · | · | · | · | ·
O=C(Cc1ccccc1)Nc1cccc(N2C(=O)C=CC2=O)c1 | -119* | -71* | 17% | i | 9% | 3%
Cc1cccc(NC(=O)c2ccc(-n3cccn3)c([N+](=O)[O-])c2)c1 | -6 | -45 | -44% | -116%* | -8% | 2%
O=C(NC(Nc1ncc(S(=O)(=O)c2ccc([N+](=O)[O-])cc2)s1)(C(F)(F)F)C(F)(F)F)c1ccc(Cl)cc1 | -36 | -40 | 4%[15.4 µM] | i | 35µM* | -3%
Cc1[nH]ccc(=O)c1OCC(=O)O | 1 | -3 | -4% | i | 2% | 2%
COC(=O)c1ccccc1NC(=O)Cn1c(=O)n(-c2ccc(Cl)cc2)c(=O)c2c(C)c(C)sc21 | -6 | · | · | · | · | 0%
CCc1ccc(-c2ccc3nnc(SCC(=O)NCC4CCCO4)n3n2)cc1 (stereo unspecified) | 10 | 9 | 12%[15.4 µM] | i | 15% | 26%
COc1ccc(/C(O)=C2/C(=O)C(=O)N(CCCN3CCOCC3)C2c2ccc(C(C)C)cc2)cc1 (stereo unspecified) | 2 | -6 | ? | i | -1% | 12%
COc1ccc(-c2csc(N(CCCN(C)C)C(=O)c3ccccc3C)n2)cc1 | -62* | ? | 10% | i | 32% | 0%
c1nc(NCC2CCCO2)c2[nH]cnc2n1 (stereo unspecified) | 20 | · | 0% | · | 2% | ·
Cc1cc(C(=O)CSc2nc(N)cc(=O)[nH]2)c(C)n1CC1CCCO1 (stereo unspecified) | -13 | 6 | 27% | i | -2% | ·
Cc1ccc(-c2nc3ncccc3o2)cc1NC(=O)c1cccs1 | -6 | -11 | 7% | i | 35µM* | 0%
COc1ccc(C(C(=O)NCc2ccc(F)cc2)N(Cc2cccnc2)C(=O)c2snc(C(N)=O)c2N)cc1 (stereo unspecified) | 11 | 3 | 7%[15.4 µM] | i | -9% | 1%
Cc1c([N+](=O)[O-])cc(N2C(=O)C=CC2=O)cc1[N+](=O)[O-] | ? | · | 3%[15.4 µM] | i | 11% | ·
Cc1cccc(NC(=O)NCCn2c(=O)oc3ccc(C)cc32)c1 | · | · | · | · | · | 5%
Cc1ccc(SCc2c(C(=O)N/N=C/c3ccoc3)nnn2-c2nonc2N)cc1 | 4 | -18 | -18% | i | 32µM* | 0%
O=[N+]([O-])c1c(Nc2ccccc2O)ccc2nonc12 | -31 | -13 | 1%[15.4 µM] | i | -17% | 4%
N#C/C(=N\Nc1ccc(Cl)cc1)C(=O)c1ccccc1 | -16 | -48 | -3%[15.4 µM] | i | 28µM* | -1%
COc1ccccc1-c1noc(CCC(=O)Nc2cccc(C(F)(F)F)c2)n1 | 10 | -12 | -17% | -105%* | ? | 4%
COc1ccc(Cn2c(-c3ccc(OC)c(O)c3)nc3ccccc32)cc1O | -72* | 3 | -5% | i | -25% | -1%
CC(=O)c1ccc(N2CCN(CC(O)COC(c3ccccc3)c3ccccc3)CC2)cc1 (stereo unspecified) | -79* | 21 | ? | i | -20% | -3%
